The source of these data is PubChem BioAssay AID1985 (Southern Research Specialized Biocontainment Screening …, 2009).

Molecules are shown by their SMILES. Out of some 2,300 compounds screened, about 1,000 (43%) were called active. The set was probably picked from earlier hits. The list shows a part of the results. Entries with a potency or affinity are not part of this list. Values without a mark were called inactive. No rule for the calls is given here.

The assay can be described thus: modified counter assay using GFP fluorescence, PhoP regulon inhibitor project, dose response (AID 1985). The following applies: S. Typhi, 4 h; series mostly up to 150 µM; inhibition: at the top concentration.
Turning to `c1csc(-n2nc3ccccc3n2)c1`, the “inhibition” value was -6.55%.

With `CC1Cc2ccccc2N1C(=O)CN1C(=O)C(=O)N(Cc2ccccc2)C1=O` (stereo not drawn), the “inhibition” value is -20.8%.

As to `CC(C)(C)SCCNC(=O)c1ccccc1`, the “inhibition” value was 18.5%. As for `CCOc1ccc(-c2c[n+]3c(n2-c2ccccc2)CCCCC3)cc1`, the figure is -17.4%; as for `COCCCNc1c2c(nc3nnnn13)CCCC2`, -4.03%. As for `CC(C)(C)c1ccc(OCCNC(=S)Nc2ccccc2)cc1`, the figure is -2.57%. As for `O=C(NCCCNc1ccnc2cc(Cl)ccc12)c1ccccc1F`, the figure is -0.31%. On to `C#CCOC(=O)c1ccccc1C(=O)OCC#C`, for which the “inhibition” value is 12.4%.

Consider `C=CCNc1nc(-c2ccccc2)nc(-n2ccnc2)n1`, for which the “inhibition” value is -15.1%. As for `O=C(CSc1nc2ccccc2o1)c1cc2ccccc2oc1=O`, the figure is 25.9%.

Take `CC(Sc1nc2ccccc2o1)C(=O)O` (stereo not drawn): the “inhibition” value is 34.4%.

As to `CN(CCO)CC(O)Cn1cnc2c1c(=O)n(C)c(=O)n2C` (stereo not drawn) (tested in a mixture with another compound), the “inhibition” value is 9.5%. As for `Cc1ccc(N2CC(C(=O)OCc3ccccc3F)CC2=O)cc1` (stereo not drawn), the figure is -10.2%.

For the molecule `Cc1cc2oc(=O)cc(CN3CCN(C/C=C/c4ccccc4)CC3)c2cc1O`, the “inhibition” value was 19.4%.

With `O=C(O)/C=C/c1cn(-c2ccccc2)nc1-c1cc2ccccc2oc1=O`, the “inhibition” value is 10.6%. As for `Oc1c(Br)cc(Br)cc1Oc1ccc(Br)cc1Br`, the “inhibition” value is -3.41%. With `Cc1cccc(N/N=C/c2ccc(O)c(O)c2O)c1` the figure was 26.2%.

As for `Oc1c(Br)cc(Br)cc1C=Nc1cccc2ncccc12`, the “inhibition” value was 21.8%. With `Cc1cc(C)nc(NS(=O)(=O)c2ccc(N3C(=O)C4CC=C(Cl)CC4C3=O)cc2)n1` (stereo not drawn) the figure was -20.4%; with `Cc1cc(C)cc(NC(=O)C(Sc2nnc(C)c(=O)[nH]2)c2ccccc2)c1` (stereo not drawn), 16.1%. As for `Cc1c(C)n(C)c2ccc(C(=O)NCc3cccs3)cc12`, the figure is 18.9%; as for `Cc1cccc2cc(C(c3nnnn3Cc3ccccc3)N3CCN(C)CC3)c(=O)[nH]c12` (stereo not drawn), 23.6%. As for `CCN(CC)C(=O)CNC(=O)Cc1ccc(Cl)cc1`, the figure is -19.9%. For the molecule `CCCCc1ccc2[nH]cc(CCN)c2c1`, the “inhibition” value was 14.2%. With `S=C1SCN(Cc2cccnc2)CN1Cc1cccnc1` the figure was 29.1%. With `Cc1nc2nc(COc3ccccc3)nn2c(C)c1Cl` the figure was 5.1%.

With `CC(=O)Nc1cccc(NS(=O)(=O)Cc2ccc(Cl)cc2)c1`, the “inhibition” value is -8.02%. As for `O=C(Nc1ccc(N2CCOCC2)c(Cl)c1)c1ccccc1F`, the figure is 14.4%. Consider `O=C(Nc1ccc(Nc2ccncc2)cc1)c1ccc([N+](=O)[O-])cc1`, for which the “inhibition” value was 27.2%. As for `Cc1cc2oc(C(=O)NCc3ccncc3)c(C)c2cc1C`, the figure is -7.42%. As for `COc1ccc2c(c1)CC1(CN2C)C(=O)NC(=O)N(CCc2ccccc2)C1=O` (stereo not drawn), the figure is 18.7%; as for `Cc1ccc(C(=O)O)cc1N=Cc1cc(Br)cc(Br)c1O`, -3.47%. As for `Nc1ccc(S(=O)(=O)c2ccc(N)cc2)cc1`, the figure is 1.39%.

As a reminder, the inhibition is the relative decrease from the control value, in per cent.
